According to PubChem BioAssay (NCATS):
Records with an inconclusive call do not appear. Activity calls are given as the source filed them. Calls come from the whole dose curve; as a rule, active = well fitted curve in either direction with a large enough effect (not every such curve was filed as active); inconclusive = small, poorly fitted or top-dose-only effect, or another doubt; inactive = flat fitted curve, though single readings scatter.

Experiment: AP1 Signaling Pathway (AID 357);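 note: ME-180 reporter cells stimulated with EGF at its EC50 level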
Settings: ME-180 (cervical carcinoma) AP-1-bla reporter, EGF-induced, beta-lactamase ratio, 5 h; series mostly up to 17.2 µM
From the text: NCGC Assay Overview: Activator protein-1 (AP-1), a transcription factor, plays an important role in tumor genesis by regulating genes involved in cell proliferation, differentiation, apoptosis, and angiogenesis. AP-1 activity is induced by a complex network of signaling pathways that involves extracellular signals, such as growth factors. The AP-1 protein complex formed from c-Fos and c-Jun binding to the AP-1 response element results in transcriptional activation of genes containing such elements within their promoter. Low molecular weight molecules have been discovered and developed to modulate various components of these signaling pathways, for example, MAP kinase inhibitors. However, many points of pathway modulation remain untested due to the lack of chemical probes making this signaling locus of general interest. Using a beta-lactamase reporter-gene under control of the AP-1 response element, a cell-based assay [CellSensor(TM) AP-1-bla ME-180 developed by Invitrogen Corp.] was used to measure EGF-induced signaling. Library compounds were measured for their ability to modulate positively or negatively the action of EC50 EGF on reporter gene activity. Compounds were screened in a titration series in 1536-well format. Positive and negative modulators were identified based on the AC50 values derived from the screening data.
NCGC Assay Protocol Summary: 2500 cells/5uL in Opti-MEM medium containing 0.5% dialyzed FBS, 0.1 mM NEAA, 1 mM sodium pyruvate and 10 mM HEPES was dispensed into 1536-well plates and cells were cultured at 37 degrees Celsius overnight. […] After centrifugation at 1000 rpm for 2 seconds the plates were incubated at 37 degrees Celsius for 5 hours. 1 uL of CCF4-dye mixture was added to each well. After incubated at room temperature for 2.5 hours the plates were measured on an EnVision plate reader at Excitation 405nm, Emission1=460nm and Emission 2=530nm. The %Activity was determined from the ratio of 460nm/530nm.
For O=C(NCC1CCCCN1)c1cc(OCC(F)(F)F)ccc1OCC(F)(F)F (stereo not given), the outcome was “inactive”. For Cc1cc(=O)oc2cc(O)ccc12, the outcome was “inactive”. In the case of CN1C(C(=O)Nc2ccccn2)=C(O)c2sccc2S1(=O)=O, the outcome is reported as “inactive”. In the case of CC(C)(S)[C@@H](N)C(=O)O, the outcome is reported as “inactive”. In the case of O=c1c(O)c(-c2ccc(O)cc2O)oc2cc(O)cc(O)c12, the outcome is reported as “inactive”. With CC1Cc2ccccc2N1NC(=O)c1ccc(Cl)c(S(N)(=O)=O)c1 (stereo not given) the outcome was “inactive”. For CCCCc1ccc2nc(NC(=O)OC)[nH]c2c1, the outcome was “inactive”. With Cc1nc2n(c(=O)c1CCN1CCC(c3noc4cc(F)ccc34)CC1)CCCC2 the outcome was “inactive”. With Cc1c(OCC(F)(F)F)ccnc1CS(=O)c1nc2ccccc2[nH]1 (stereo not given) the outcome was “inactive”. With Cc1cc(C2CCCCC2)n(O)c(=O)c1 the outcome was “inactive”. In the case of Cc1ccc(C)c(OCCCC(C)(C)C(=O)O)c1, the outcome is reported as “inactive”. In the case of CC(=O)Nc1ccc(O)cc1, the outcome is reported as “inactive”. With Cc1cccc(C#Cc2ccccc2)n1 the outcome was “inactive”. With Nc1cc(C(Cl)=C(Cl)Cl)c(S(N)(=O)=O)cc1S(N)(=O)=O the outcome was “inactive”. For NNc1nncc2ccccc12, the outcome was “inactive”. In the case of Nc1nc(OCc2ccccc2)c2[nH]cnc2n1, the outcome is reported as “inactive”. With COc1cc2nc(N3CCN(C(=O)C4CCCO4)CC3)nc(N)c2cc1OC (stereo not given) the outcome was “inactive”. In the case of NCCCCNCCCN, the outcome is reported as “inactive”. In the case of c1ccc2[nH]c(-c3cscn3)nc2c1, the outcome is reported as “inactive”. In the case of CCC1=C(C)CN(C(=O)NCCc2ccc(S(=O)(=O)NC(=O)NC3CCC(C)CC3)cc2)C1=O (stereo not given), the outcome is reported as “inactive”. For CN(C)CCCC1(c2ccc(F)cc2)OCc2cc(C#N)ccc21 (stereo not given), the outcome was “inactive”. In the case of CCCc1cc(=O)[nH]c(=S)[nH]1, the outcome is reported as “inactive”. In the case of CC(C)Oc1ccc2c(=O)c(-c3ccccc3)coc2c1, the outcome is reported as “inactive”. In the case of CC1(C)NC(=O)N(c2ccc([N+](=O)[O-])c(C(F)(F)F)c2)C1=O, the outcome is reported as “inactive”. In the case of N=C(N=C(N)N)N1CCOCC1, the outcome is reported as “inactive”. For O=c1c(O)c(-c2cc(O)c(O)c(O)c2)oc2cc(O)cc(O)c12, the outcome was “inactive”. With CCCCN(CCCC)CCC(O)c1cc2c(Cl)cc(Cl)cc2c2cc(C(F)(F)F)ccc12 (stereo not given) the outcome was “inactive”. With O=c1ccc2ccc(O)c(O)c2o1 the outcome was “inactive”. With COc1cc(OC)c(C(=O)CCCN2CCCC2)c(OC)c1 the outcome was “inactive”. For Cc1cccc(CN2CCN(C(c3ccccc3)c3ccc(Cl)cc3)CC2)c1 (stereo not given), the outcome was “inactive”. For COc1ccccc1N1CCN(CCN(C(=O)C2CCCCC2)c2ccccn2)CC1, the outcome was “inactive”. In the case of O=C(O)c1cccnc1Nc1cccc(C(F)(F)F)c1, the outcome is reported as “inactive”. With COc1ccc2cc([C@H](C)C(=O)O)ccc2c1 the outcome was “inactive”. With Nc1nc(Cl)nc2c1ncn2[C@H]1C[C@H](O)[C@@H](CO)O1 the outcome was “inactive”. With NS(=O)(=O)c1cc(C(=O)O)c(NCc2ccco2)cc1Cl the outcome was “inactive”. For CCc1nc(N)nc(N)c1-c1ccc(Cl)cc1, the outcome was “inactive”. For O=c1cc(N2CCOCC2)oc2c(-c3ccccc3)cccc12, the outcome was “inactive”. In the case of O=C(O)c1cc(=O)c2c(OCC(O)COc3cccc4oc(C(=O)O)cc(=O)c34)cccc2o1, the outcome is reported as “inactive”. With CCOc1cc(CC(=O)N[C@@H](CC(C)C)c2ccccc2N2CCCCC2)ccc1C(=O)O the outcome was “inactive”. For CC(C)[N+]1(C)[C@@H]2CC[C@H]1CC(OC(=O)C(CO)c1ccccc1)C2 (stereo not given in full), the outcome was “inactive”.
